Compound activity deposited in PubChem by National Center for Advancing Translational Sciences (NCATS).
GLS inh: qHTS for Inhibitors of Glutaminase (GLS). Glutaminase kidney isoform, mitochondrial (Homo sapiens), O94925. GLS enzymatic activity, qHTS titration. Potency, µM (highest dose often 45.5 µM), hits mostly inhibitors. 410,000 tested, 0.21% active. AID 624170, 2012
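hKGA in 45 mM KH2PO4 pH 8.2, 0.02% Tween-20 with pin-transferred compounds; 1 mM L-glutamine (stock) plus glutamate oxidase/HRP/Amplex Red coupling added. Fluorescence read initially and after 30 min at RT.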
GCN5L2 inh: qHTS Assay for Inhibitors of GCN5L2; 390,000 tested, 0.21% active; Histone acetyltransferase KAT2A (Homo sapiens), Q92830; Potency, µM (top dose mostly 58.9 µM), actives largely listed as inhibitors; GCN5L2 HAT assay, ThioGlo1 CoA-SH fluorescence
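Enzyme at 20nM final was mixed with library compounds for 15 min at room temperature. Peptide H3(1-25) at 75uM, acetyl-CoA at 70uM and ThioGlo1 at 50uM were then added. Plates were read immediately and after 20 min (Ex340nm/Em540nm).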
POLK inh: qHTS for Inhibitors of Polymerase Kappa; DNA polymerase kappa (Homo sapiens), Q9UBT6; purified Pol kappa, fluorescent DNA synthesis assay, 10 min; Potency, µM (series often up to 107 µM), hits mostly inhibitors; 400,000 tested, 0.53% active; AID 588579, 2011
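Pol kappa 10 nM + cpd, 15 min RT; start w/ substrate 50 nM final; fluorescence kinetic read, 0 and 10 min. Neg ctrl: buffer, no enzyme.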
Pol iota inh: qHTS for Inhibitors of Polymerase Iota. Potency, µM (titrated, usually from 115 µM), most hits filed as inhibitors. Pol iota fluorescent replication assay, 10 min. 390,000 tested, 1% active
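Pol iota at 10 nM preincubated 15 min with compounds at room temperature; reaction started with fluorescent substrate, 50 nM final. Fluorescence read kinetically at 0 and 10 min; buffer-only wells as negative control.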
POLB inh: qHTS Assay for Inhibitors of DNA Polymerase Beta | AID 485314, 2010 | 340,000 tested, 1.3% active | Pol beta primer extension/strand displacement, fluorescence kinetic | Potency, µM (series often up to 114 µM), usual class: inhibitors | P06746
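Curves were derived by four-parameter Hill fits of normalized qHTS data. The kinetic fluorescent primer-extension read was taken at 0 and 10 min after 50 nM substrate, following a 15 min room-temperature preincubation of 10 nM enzyme with compounds.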
Pol eta inh: qHTS for Inhibitors of Polymerase Eta; DNA polymerase eta (Homo sapiens), Q9Y253; recombinant Pol eta, fluorescent DNA replication assay; Potency, µM (doses to about 114 µM), actives largely listed as inhibitors; 390,000 tested, 1.2% active; AID 588591, 2011
Target sequence (Q9Y253 whole entry, looked up): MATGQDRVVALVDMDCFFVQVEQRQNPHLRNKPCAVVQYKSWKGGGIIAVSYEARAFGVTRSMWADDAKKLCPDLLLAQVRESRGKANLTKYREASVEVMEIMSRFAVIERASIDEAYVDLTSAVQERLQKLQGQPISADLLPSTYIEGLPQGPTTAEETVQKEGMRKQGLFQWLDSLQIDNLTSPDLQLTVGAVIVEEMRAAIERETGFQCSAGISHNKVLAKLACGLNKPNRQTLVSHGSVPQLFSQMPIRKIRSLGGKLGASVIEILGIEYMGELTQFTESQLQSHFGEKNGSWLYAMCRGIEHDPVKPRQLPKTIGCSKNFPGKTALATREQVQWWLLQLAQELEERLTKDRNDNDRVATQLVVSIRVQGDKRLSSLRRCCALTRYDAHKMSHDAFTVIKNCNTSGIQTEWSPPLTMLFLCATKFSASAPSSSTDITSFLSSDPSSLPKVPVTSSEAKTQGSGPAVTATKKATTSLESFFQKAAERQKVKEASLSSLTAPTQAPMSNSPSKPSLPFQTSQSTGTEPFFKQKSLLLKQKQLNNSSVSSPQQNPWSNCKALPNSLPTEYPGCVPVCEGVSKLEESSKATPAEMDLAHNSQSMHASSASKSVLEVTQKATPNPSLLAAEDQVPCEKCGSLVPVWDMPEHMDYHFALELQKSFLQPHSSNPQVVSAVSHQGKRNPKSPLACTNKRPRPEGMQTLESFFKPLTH
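Pol eta at 10 nM preincubated with compounds 15 min at room temperature; reaction started with fluorescent substrate (50 nM final) and read kinetically at 0 and 10 min.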
Numbers stand for hits; i = inactive; ? = inconclusive; nt = no result given; ! = a repeat was not active; [ ] = remark or other dose. This is a sample that favours compounds with a hit; in the whole collection about 2.4% have one here. The call rests on the fitted dose curve; in most records, active means well fitted inhibition curve with a large enough effect; inconclusive means small, poorly fitted or top-dose-only effect, or another doubt; inactive means no such curve, though single readings can be large or run the other way.

SMILES	GLS inh	GCN5L2 inh	POLK inh	Pol iota inh	POLB inh	Pol eta inh
CCC1CN(C(=O)N2CCC(C(=O)NCc3cccc(F)c3)CC2)c2cc(C)ccc2O1 (stereo unspecified)	i	i	?	79µM	i	i
Cc1c(C(=O)N/N=C/c2ccc(-c3ccccc3[N+](=O)[O-])o2)sc(N)c1C#N	i	i	i	56.2µM	i	14.1µM
COc1cccc(/C=N/Nc2nnc(C)n2N)c1O	i	i	i	3.98µM	i	i
O=C(O)CC/C(=C\c1cc([N+](=O)[O-])ccc1Cl)c1nc2ccccc2s1	i	i	i	i	i	i
CC(CCc1ccccc1)NC(=O)CN1CCN(c2ccc(O)cc2)CC1 (stereo unspecified)	10µM	i	i	i	?	i
Cc1c(NC(=O)c2ccc(Cl)cc2)cc(C(C)C)c(O)c1S(=O)(=O)c1ccc(Cl)cc1	i	i	i	i	i	i
O=C1/C(=C\c2ccccc2)SC(=S)N1CCC(=O)N1CCCCC1CCO (stereo unspecified)	i	i	i	i	i	i
COc1ccc(C(=O)Oc2ccc(C(c3c(C)[nH][nH]c3=O)c3c(C)[nH][nH]c3=O)cc2OC)cc1	i	i	i	?	i	i
O=C(CCCN1C(=O)c2ccccc2C1=O)Nc1sc2c(c1C(=O)NCc1ccco1)CCC2	i	i	i	?	20µM	i
COc1ccc(C(=O)N/N=C/c2ccc(OC)c(COc3ccccc3)c2)cc1	i	i	i	i	i	i
CCOC(=O)c1c(NC(=O)Cc2ccccc2)sc2c1CCN(C)C2	i	?	i	i	i	i
O=C(COC(=O)c1ccccc1OCCOc1ccccc1)Nc1ccccc1Br	nt	nt	i	i	nt	nt
COCCN(CC(=O)Nc1cccc(C)c1C)C(=O)c1cc2c(s1)CCC2	?	i	?	89µM	nt	?
Cc1ccccc1NC(=O)Cn1c(CCC(=O)O)ccc1-c1cccs1	?	i	i	i	i	i
CC(=O)c1c(C)[nH]c(C(=O)Nc2ccc(Cl)c(S(=O)(=O)N(C)C)c2)c1C	i	i	i	i	i	i
Cc1ccc(/C=C2\SC(=S)N(NS(=O)(=O)c3ccc(C)cc3)C2=O)cc1	i	?	i	i	79µM	?
S=C(Nc1cccnc1)Nc1cccc2cnccc12	i	i	i	?	i	i
Cc1nn(-c2ccccc2)c(Cl)c1C(=O)NCc1cccs1	i	i	i	?	12.6µM	?
COc1ccc2c(COC(=O)CC3Sc4ccccc4NC3=O)cc(=O)oc2c1 (stereo unspecified)	i	?	i	?	35µM	20µM
O=C(NCc1ccco1)c1ccc(S(=O)(=O)N2CCCCC2)cc1	i	i	i	i	i	i
CCCOc1ccc(/C(O)=C2/C(=O)C(=O)N(CCCN3CCOCC3)C2c2ccncc2)cc1 (stereo unspecified)	nt	i	nt	nt	12.6µM	nt
O=C(C[N+]1(CC(O)c2ccccc2)CCOCC1)c1ccccc1 (stereo unspecified)	nt	nt	i	i	nt	nt
COc1cc(/C=C/c2cccc[n+]2C)ccc1OCC(=O)Nc1ccccc1	i	i	i	?	16µM	?
Nc1cc([N+](=O)[O-])ccc1O	i	i	i	?	i	?
O=C(O)c1ccccc1N/N=C/c1c(Sc2nnnn2-c2ccccc2)nc2ccccn2c1=O	11.2µM	i	i	i	?	?
SMILES	GLS inh	GCN5L2 inh	POLK inh	Pol iota inh	POLB inh	Pol eta inh
CCN(C(=O)CN1CCN(c2ccc(O)cc2)CC1)c1c(N)n(Cc2ccccc2)c(=O)[nH]c1=O	i	i	i	?	45µM	i
CCOC(=O)C1=C(C)N[C@@]2(O)c3ccccc3C(=O)[C@@]12O	i	i	i	i	i	i
CCn1c(SCC(=O)Nc2ccc(-c3nc4ccc(C)cc4s3)cc2)nnc1-c1ccccc1	nt	i	nt	nt	7.9µM	nt
O=C(Nc1ccc(C(=O)O)cc1)/C(=C\c1ccco1)NC(=O)c1ccccc1	i	i	i	i	?	i
Cc1ccc(Nc2ccc(N3CCN(C(=O)c4ccc([N+](=O)[O-])cc4)CC3)nn2)cc1	i	i	i	i	i	i
COc1ccc(/C=N/NC(=O)c2ccc(Cl)cc2)cc1Cn1cc(Cl)cn1	i	i	?	79µM	20µM	i
COc1ccc(-c2csc(NC(=S)NC(=O)c3cccs3)n2)cc1OC	i	i	i	?	?	20µM
O=C(COC(=O)CNC(=O)c1ccccc1)Nc1ccccc1Cl	i	i	i	i	i	i
O=C(CCc1ccc(O)cc1)c1c(O)cc(O)cc1O	i	i	?	i	7.08µM	i
Cc1ccc(NC(=O)NC(=O)N(C(C)C)S(=O)(=O)c2ccc(C)cc2)cc1	i	i	i	i	89µM	i
CCc1ccc(NC(=O)CC2C(=O)N(c3ccc(C)cc3)C(=O)N2C2CCCC2)cc1 (stereo unspecified)	i	i	i	i	i	i
C[C@@H]1OC(O[C@H]2[C@H](Oc3cc(O)c4c(=O)c(O)c(-c5ccc(O)cc5)oc4c3)O[C@H](CO)[C@@H](O)[C@@H]2O)[C@H](O)[C@H](O)[C@H]1O (stereo partly specified)	nt	i	i	nt	nt	nt
O=C(c1cccc(Cl)c1)n1nc(-c2cccnc2)nc1NCc1ccccc1	i	i	i	i	i	i
COc1ccccc1-c1cc2nc(C)cc(C)n2n1	i	i	i	i	89µM	i
COc1ccc(CCNC(=O)CCc2nc3sc4c(c3c(=O)[nH]2)CCCC4)cc1	i	i	i	?	35µM	?
CCOC(=O)N/N=C(C)/C=C/c1ccccc1	i	i	?	?	i	i
COC(=O)COc1ccc2c(c1)O/C(=C\c1ccco1)C2=O	i	i	i	?	32µM	?
O=c1c2c3nc4ccccc4nc3n(Cc3ccccc3)c2ncn1Cc1ccco1	i	?	?	?	28µM	18µM
